Experimental data published in PubChem BioAssay AID1851 (National Center for Advancing Translational Sciences (NCATS), 2009).
The whole screen tested about 16,000 compounds, of which about 2,600 (16%) were called active. Another 20% or so got no clear call; they are omitted. A selection follows. Unmarked numbers belong to inactive results. Calls follow the shape of the dose curve; as a rule, active = well fitted curve in the direction sought with a large enough effect; inconclusive = small, poorly fitted or top-dose-only effect, or effect the other way; inactive = no such curve, though single readings can be large or run the other way. Peptide text beside a SMILES is read from it. * marks the point of attachment. Boc = CC(C)(C)OC(=O)*
% is scaled to controls: 0 for no effect and ±100 for the full control effect.

The molecules below were run against Cytochrome P450 2D6 (Homo sapiens) (UniProt P10635) (assay: Cytochrome panel assay with activity outcomes). Settings: recombinant CYP, pro-luciferin dealkylation, luminescence, p450-cyp2d6; series mostly up to 57.1 µM.
Cytochrome P450 2D6 (Homo sapiens), sequence (P10635 whole entry, looked up): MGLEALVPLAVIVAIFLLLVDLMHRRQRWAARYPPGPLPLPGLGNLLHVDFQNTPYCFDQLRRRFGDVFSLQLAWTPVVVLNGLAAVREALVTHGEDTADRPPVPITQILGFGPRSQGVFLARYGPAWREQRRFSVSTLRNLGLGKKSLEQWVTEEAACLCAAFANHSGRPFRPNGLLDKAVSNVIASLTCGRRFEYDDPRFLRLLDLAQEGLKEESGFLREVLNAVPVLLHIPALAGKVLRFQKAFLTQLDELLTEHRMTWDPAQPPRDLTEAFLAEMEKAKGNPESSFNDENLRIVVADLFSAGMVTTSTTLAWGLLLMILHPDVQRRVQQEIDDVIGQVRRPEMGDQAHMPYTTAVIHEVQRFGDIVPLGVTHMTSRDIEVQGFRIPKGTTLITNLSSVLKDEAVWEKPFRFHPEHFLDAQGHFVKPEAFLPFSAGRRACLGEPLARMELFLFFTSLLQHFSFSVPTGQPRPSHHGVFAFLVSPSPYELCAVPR
`CCOC(=O)CSC1=NC(=O)/C(=C\c2ccc(Cl)cc2)S1` was tested, and the AC50 was “inactive”.
For `O=C(Nc1ccnc(-c2cccnc2)n1)c1cccc(Cl)c1Cl`, the AC50 was 2240 nM (active).
With `CCCN1C[C@H](CSC)C[C@H]2c3cccc4[nH]cc(c34)C[C@@H]21` the AC50 was 100 nM (active).
In the case of `CCOc1ccc(CSC(CC(=O)O)C(=O)O)cc1` (stereo unspecified), the AC50 is reported as “inactive”.
For `COc1ccccc1N/C(=N/S(=O)(=O)c1ccc(C)cc1)c1ccc(Cl)cc1`, the AC50 was “inactive”.
For `CCOC(=O)c1c(C)n(C)c2ccc(OC(=O)c3ccco3)cc12`, the AC50 was “inactive”.
`CCOC(=O)CNS(=O)(=O)c1cc(-c2nn(C)c(=O)c3ccccc23)ccc1C` was tested, and the AC50 was “inactive”.
In the case of `CCOC(=O)c1cnc(N(C)C)nc1SC(=N)N`, the activity, negative = inhibition is reported as -3.04% [at 11.4 µM].
With `COc1ccc(C(=O)Nc2ccc(Cl)cc2C(=O)NCCN2CCOCC2)cc1` the AC50 was 1260 nM (active).
`CN1CCN(c2nc(-c3ccoc3)nc3ccccc23)CC1` was tested, and the AC50 was 15800 nM (active).
`CCCN1C2=NCCCN2c2ccccc21` was tested, and the AC50 was 7080 nM (active).
In the case of `COc1cccc(Cn2c(=O)c(-c3cccs3)nc3cnc(N4CCN(C)CC4)nc32)c1`, the AC50 is reported as “inactive”.
For `Cc1ccc2c(c1)N(CCC(=O)NCC1CCCO1)C(=O)CO2` (stereo unspecified), the AC50 was “inactive”.
`O=C(N/N=C1/C[C@@H](O)[C@@H](O)[C@@H]2[C@@H]3C(=O)N(Cc4ccc5c(c4)OCO5)C(=O)[C@H]3CC[C@H]12)OCc1ccccc1` gave an activity, negative = inhibition of -16.9% [at 11.4 µM].
`N#C/C(=C/c1ccc(N2CCCC2)c([N+](=O)[O-])c1)c1nc2ccccc2[nH]1` was tested, and the AC50 was 200 nM (active).
With `CC(C)=C1C(=O)C(c2ccccc2)=C2CN3C(=O)N(CCc4ccccc4)C(=O)[C@]3(Cc3ccccc3)[C@H]21` the AC50 was “inactive”.
`CC1CCN(c2ccc(/C=N/n3nnnc3N)cc2[N+](=O)[O-])CC1` was tested, and the AC50 was “inactive”.
In the case of `Cc1cc2nc(CCN(C(=S)NCC(C)C)C3CCCC3)[nH]c2cc1C`, the AC50 is reported as 1120 nM (active).
For `N#CC(c1ccc(Cl)cc1)(c1ncc(C(F)(F)F)cc1Cl)N1CCOCC1` (stereo unspecified), the AC50 was “inactive”.
With `CC(=O)N1CCC[C@@]2(CCN(Cc3nccs3)C2)C1` the AC50 was “inactive”.
For `C[C@@](N)(Cc1ccc(O)cc1)C(=O)O`, the AC50 was “inactive”.
`CCCC[C@@H]1C[C@H]1C(NC(=O)c1ccccc1)c1ccccc1` (stereo partly specified) was tested, and the AC50 was “inactive”.
For `OC(COCC1COc2ccccc2O1)CN1CCN(c2ccccc2F)CC1` (stereo unspecified), the AC50 was 2240 nM (active).
With `Cc1nc2cnc(Nc3ccccc3)nc2n(CCc2ccccc2)c1=O` the AC50 was “inactive”.
`COC(=O)Nc1nc2ccc(SC(C)C)cc2[nH]1` was tested, and the AC50 was “inactive”.
With `CCOC(=O)Cc1csc(NC(=O)c2c(-c3c(Cl)cccc3Cl)noc2C)n1` the AC50 was “inactive”.
With `Cn1c(=O)c2cc(S(=O)(=O)NCCC(=O)NCCc3ccc(Cl)cc3)ccc2n(C)c1=O` the AC50 was 15800 nM (active).
For `O=C(Cn1ccnc1[N+](=O)[O-])NCCO`, the AC50 was “inactive”.
With `N#C/C(=C\c1cn[nH]c1-c1ccccc1)C(=O)NC1CCCCCC1` the AC50 was 28200 nM (active).
With `COc1ccc(NS(=O)(=O)c2ccc(NC(=O)c3cnn4c(C(F)F)cc(-c5ccc(C)cc5)nc34)cc2)cc1` the AC50 was “inactive”.
With `N#Cc1cccc(-c2ccc3ncnc(N4CCNCC4)c3c2)c1` the AC50 was “inactive”.
`N#C[C@@H](N=Nc1ccccc1C(=O)O)C(N)=O` was tested, and the activity, negative = inhibition was -0.182% [at 11.4 µM].
`N#CC1=C(N)OC2=C(CC/C2=C\c2ccccc2)C1c1ccccc1` (stereo unspecified) was tested, and the AC50 was “inactive”.
For `CCN1CCCC1Cn1cnc2c([nH]c3ccc(C)cc32)c1=O` (stereo unspecified), the AC50 was 4470 nM (active).
`COc1ccc(C2=NOC(C(=O)NCc3ccco3)C2)cc1OC` (stereo unspecified) was tested, and the AC50 was “inactive”.
For `CCc1ccc(-c2csc(NC(=O)C3CCCO3)c2C(=O)OC(C)C)cc1` (stereo unspecified), the AC50 was “inactive”.
For `CCCNC(=O)N1CCC(C(=O)c2ccc(F)cc2)CC1`, the AC50 was “inactive”.
In the case of `Cc1ccc(CN(C(=O)c2cc3ccccc3oc2=O)C2CCS(=O)(=O)C2)cc1` (stereo unspecified), the AC50 is reported as “inactive”.
In the case of `CC(C)C(NC(=O)OC(C)(C)C)C(=O)N1CCCC1C(=O)NC(Cc1ccccc1)C(N)=O` (stereo not drawn) (Boc-Val-Pro-Phe-NH2; configuration not given here), the AC50 is reported as “inactive”.
In the case of `O=[N+]([O-])c1ccc(N2CCC(=NOCc3ccc(Cl)cc3)CC2)cc1`, the AC50 is reported as “inactive”.
For `O=c1cc(O)cc(/C=C\c2ccc(O)c(O)c2)o1`, the AC50 was “inactive”.
For `Cn1cccc1C(=O)N1CCC[C@@]2(CCN(c3ccccn3)C2)C1`, the AC50 was “inactive”.
In the case of `Cn1c(=O)c(-c2ccccc2)nc2cnc(OCc3ccccc3)nc21`, the AC50 is reported as “inactive”.
In the case of `C=CCn1c(=O)c2c(nc(-c3ccc(S(=O)(=O)O)cc3)n2C)n(C)c1=O`, the AC50 is reported as “inactive”.
In the case of `COc1ccc2cc(C(=O)Nc3ccc(F)cc3)sc(=O)c2c1OC`, the AC50 is reported as “inactive”.
`O=C(c1cc(C(F)(F)F)cc(C(F)(F)F)c1)N1CCC[C@@]2(CCN(c3ccncc3)C2)C1` was tested, and the AC50 was “inactive”.
With `CCCC(=O)Nc1c(C)n[nH]c1C` the AC50 was “inactive”.
For `NC(=NC1C2CC3CC(C2)CC1C3)Nc1ccc(I)cc1` (stereo unspecified), the AC50 was 39.8 nM (active).
In the case of `COc1ccc([N+](=O)[O-])cc1COc1ccc2c(-c3ccccc3)cc(=O)oc2c1`, the AC50 is reported as “inactive”.
In the case of `CN(C)c1cc(-c2cccc(NS(C)(=O)=O)c2)ncn1`, the AC50 is reported as “inactive”.
`CCn1cc(C(=O)O)c(=O)c2cc(F)c(N3CCN[C@@H](C)C3)c(F)c21` was tested, and the AC50 was “inactive”.
`N[C@@H](Cc1c[nH]c2ccc([N+](=O)[O-])cc12)C(=O)O` gave an activity, negative = inhibition of 4.93% [at 11.4 µM].
In the case of `c1ccc(-n2ncc3c2ncn2cnnc32)cc1`, the AC50 is reported as “inactive”.
In the case of `Nc1nc2c(ncn2[C@@H]2C=C[C@@H](CO)C2)c(=O)[nH]1`, the activity, negative = inhibition is reported as 4.55% [at 11.4 µM].
For `N#C/C(=C\c1ccc(N2CCCC2)c([N+](=O)[O-])c1)c1nc2ccccc2[nH]1`, the AC50 was 631 nM (active).
With `Cc1cc(CC(=O)O)n(C)c1C(=O)c1ccc(Cl)cc1` the AC50 was “inactive”.
In the case of `COc1ccc(-c2cnnc(CCCn3ccnc3-c3ccccc3)n2)cc1`, the activity, negative = inhibition is reported as -4.95% [at 11.4 µM].
In the case of `O=C(CCCCCN1C(=O)c2ccccc2C1=O)NCc1ccccn1`, the AC50 is reported as “inactive”.
`COc1ccc(CC(NC(C)=O)C(=O)NC2CCN(C(=O)Nc3ccc(Cl)cc3)CC2)cc1OC` (stereo unspecified) was tested, and the AC50 was “inactive”.
With `O=c1[nH][nH]c(C(F)(F)F)c1C=Nc1ccccc1` the AC50 was “inactive”.
For `O=C(NC(=S)Nc1cccc(Cl)c1N1CCCCC1)c1cccs1`, the AC50 was “inactive”.
For `COc1ncc2nc(-c3cccs3)c(=O)n(-c3ccccc3)c2n1`, the AC50 was “inactive”.
For `O=C(O)CN(CCN(CC(=O)O)CC(=O)O)CC(=O)O.[Cu]`, the activity, negative = inhibition was 2.44% [at 11.4 µM].
`CCN1C(=O)C=CC1=O` was tested, and the AC50 was “inactive”.
`COc1ccc2c(c1)Cc1sc(NC(=O)c3ccco3)nc1-2` was tested, and the AC50 was “inactive”.
In the case of `NC(=O)c1ccc(C2SCC(=O)N2Cc2ccccc2)cc1` (stereo unspecified), the AC50 is reported as “inactive”.
In the case of `Cc1ccnc(NCn2nnc3ccccc32)c1`, the AC50 is reported as “inactive”.
With `CCN(CC)C(=O)Cn1cnc([N+](=O)[O-])n1` the AC50 was “inactive”.
In the case of `CCOCCCn1cnc2c([nH]c3cc(OC)ccc32)c1=O`, the AC50 is reported as “inactive”.
In the case of `O=C(Cc1ncc(C(F)(F)F)cc1Cl)Nc1cccc(Br)c1`, the AC50 is reported as 398 nM (active).
In the case of `Clc1ccc(CSCCc2ccncc2)cc1Cl`, the AC50 is reported as 316 nM (active).
With `COCCn1c(=O)c(-c2cccs2)nc2cnc(N3CCN(C)CC3)nc21` the AC50 was “inactive”.
For `CCCCC(=O)Nc1sc2c(c1C(=O)OCC)CCC(C=O)=C2Cl`, the AC50 was “inactive”.
`CCC(C)NC(=O)NC(=O)N(C1CCCCC1)S(C)(=O)=O` (stereo unspecified) was tested, and the AC50 was “inactive”.
For `COc1ccc(Cc2nc3ccc(S(=O)(=O)N4CCOCC4)cc3[nH]2)cc1OC`, the AC50 was “inactive”.
With `Cc1cc(=O)oc(C)c1C(=O)NCc1cccnc1` the AC50 was “inactive”.
With `COC(=O)c1cc(NC(=O)N2c3ccccc3Sc3ccccc32)cc(C(=O)OC)c1` the AC50 was “inactive”.
In the case of `CS(=O)(=O)N1CCC[C@@]2(CCN(c3ccccn3)C2)C1`, the AC50 is reported as “inactive”.
In the case of `CCOc1ccc(CCNC(=O)CCCN2C(=O)c3ccccc3C2=O)cc1OCC`, the AC50 is reported as “inactive”.
In the case of `COc1ccccc1/C=N/NC(=O)CC(=O)Nc1ccc(Cl)c(Cl)c1`, the AC50 is reported as 28200 nM (active).
For `CCN1C(=O)C(O)(CC(=O)/C=C/C=C/c2ccccc2)c2ccccc21` (stereo unspecified), the AC50 was “inactive”.
In the case of `COC(=O)CN1C(=O)S/C(=C/c2ccc(N3CCCCC3)o2)C1=O`, the AC50 is reported as “inactive”.
With `CS(=O)(=O)N1CCC2(CC1)CN(c1ncccn1)C2` the AC50 was “inactive”.
`C/C(=C\c1ccc(C(=O)O)cc1)c1ccc2c(c1)C(C)(C)CCC2(C)C` was tested, and the AC50 was 12.6 nM (active).
`Cc1cc(C)n2nc(SCC(=O)N/N=C/c3ccccc3F)nc2n1` was tested, and the AC50 was “inactive”.
With `COc1ccc(C(=O)CN2C(=O)NC(C)(c3ccccc3)C2=O)cc1OC` (stereo unspecified) the AC50 was “inactive”.
For `Cc1c(-c2c(C#N)c(N)nc3c2CCCCCC3)cnn1C`, the AC50 was “inactive”.
In the case of `CNc1nc(C)cc(C)c1S(=O)(=O)c1ccc(C)cc1`, the AC50 is reported as “inactive”.
For `CNc1c2c(nn1C)CCCC2`, the AC50 was “inactive”.
For `CC(C)N=c1cc2n(-c3ccc(Cl)cc3)c3ccccc3nc-2cc1Nc1ccc(Cl)cc1`, the AC50 was 2510 nM (active).
For `O=C(CSc1nc(-c2ccccc2)cs1)N1CCc2ccccc21`, the AC50 was “inactive”.
`COc1ccc(NC(=O)c2ccc3c(=O)n(Cc4ccco4)c(=S)[nH]c3c2)c(OC)c1` was tested, and the AC50 was “inactive”.
`COc1ccccc1-n1c(SCC(=O)N2CCCC2)nc2cccnc21` was tested, and the AC50 was “inactive”.
For `CN(C)CCOC(=O)C1(c2ccccc2)CCOCC1`, the AC50 was “inactive”.
In the case of `CCOC(=O)C1=C(C)NC(C)=C(C(=O)OCC)C1c1sccc1C`, the AC50 is reported as “inactive”.
With `O=C(c1cccc(F)c1)N1CCC2(CCN(Cc3nccs3)CC2)CC1` the AC50 was “inactive”.
With `CC(=O)N[C@H](c1ccccc1)[C@@]1(C)C[C@@H]1[C@@H](C)C(=O)Nc1ccc2ccccc2c1` the AC50 was 2000 nM (active).
In the case of `Cc1cc(=O)oc2cc(O)ccc12`, the activity, negative = inhibition is reported as 0.168% [at 25.6 µM].
`O=S(=O)(c1ccccc1)N1CCC[C@@]2(CCN(C(c3ccccc3)c3ccccc3)C2)C1` was tested, and the AC50 was 631 nM (active).
For `Oc1ccc(Cn2cc[nH]c2=S)cc1`, the AC50 was “inactive”.
`COCCCN=CC1=C(O)CC(C)(C)CC1=O` was tested, and the AC50 was “inactive”.
In the case of `COc1ccccc1-c1nc(NCc2cccs2)c2ccccc2n1`, the AC50 is reported as 1000 nM (active).
With `CCCCCCN1Cc2ccccc2C1` the AC50 was 3550 nM (active).
`CCC(Sc1nc2cc3c(cc2c(=O)n1Cc1ccco1)OCO3)C(=O)Nc1cccc(OC)c1` (stereo unspecified) was tested, and the AC50 was 3160 nM (active).
For `CC(C)NC(=O)CSc1nnc(C2CC2)n1-c1ccccc1`, the AC50 was “inactive”.
With `Cc1ccc(NC(=O)c2cccc(N(C)C)c2)cc1NC(=O)c1ccc(O)cc1` the AC50 was “inactive”.
